Source: PubChem BioAssay (NCI)
Compounds without any hit were thinned out: in the full panel of roughly 79,000, 15% have a hit. Cut-off read from the data, not from the text of the source: active = growth inhibition above about 70%; inactive = the rest. *1 amine or outer side, *2 acyl side, *3 side chain or, on linkers, in order; H or OH if unused. Where a SMILES comes first, the peptide text is derived from it. Bridges are numbered along the chain shown (N, C = ends). Roman numbers before positions name the chains, in order. [ ]: non-standard residue; d: D form. The star is where a group is joined. Actinocin(9to1) = Cc1c2oc3c(C)ccc(C(=O)[*:1])c3nc-2c(C(=O)[*:2])c(N)c1=O; NMeT = CN[CH](C(=O)O)[CH](C)O; Cbz = O=C(OCc1ccccc1)*; Sar = CNCC(=O)O; NHNH2 = NN*

Legend:
[1] = NCI Yeast Anticancer Drug Screen. Data for the rad50 strain (AID 155);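 note: 0% = growth of vehicle-only cultures of the same strain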; conditions: S. cerevisiae rad50 strain growth inhibition; at 50.0 µM; hits give high values
Summary of the method: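 A DNA repair-deficient yeast mutant serves as the test organism; compound-induced growth inhibition is calculated against vehicle-treated cells.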

[2] = NCI Yeast Anticancer Drug Screen. Data for the mec2-1 strain (AID 157); conditions: S. cerevisiae mec2-1 strain, at 50.0 µM, hits give high values
Summary of the method: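 Strain: mec2-1 (DNA repair/cell cycle alteration). Compound exposure, then growth measured; inhibition expressed relative to vehicle.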

[3] = NCI Yeast Anticancer Drug Screen. Data for the sgs1 mgt1 strain (AID 161);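 note: 0% = growth of cultures given vehicle only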; conditions: S. cerevisiae sgs1 mgt1 strain, at 50.0 µM, hits give high values
Summary of the method: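 Genetically altered yeast, compound exposure, growth inhibition relative to vehicle.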

[4] = NCI Yeast Anticancer Drug Screen. Data for the cln2 rad14 strain (AID 165);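 note: 0% = growth equal to vehicle treated cultures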; conditions: S. cerevisiae cln2 rad14 strain, at 50.0 µM, hits give high values
Summary of the method: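 Compounds are applied to the cln2 rad14 yeast strain, and growth is then compared with that of vehicle-treated cultures to give inhibition.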

[5] = NCI Yeast Anticancer Drug Screen. Data for the bub3 strain (AID 167); conditions: S. cerevisiae bub3 mutant strain, at 50.0 µM, hits give high values
Summary of the method: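 Inhibition values come from growth of compound-treated mutant yeast normalised to vehicle-treated controls.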

[6] = NCI Yeast Anticancer Drug Screen. Data for the mlh1 rad18 strain (AID 175); conditions: S. cerevisiae mlh1 rad18 strain growth inhibition; at 50.0 µM; hits give high values
Summary of the method: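 Read-out is yeast growth inhibition, calculated against vehicle-only controls. The compound was applied to a strain engineered with DNA damage repair alterations.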

Measured: growth inhibition

O=C(Nc1ccc([N+](=O)[O-])cc1)c1ccc(Cl)cc1
inactive: [1] -4.7% | [2] 7.75% | [3] -1.35% | [4] -50.5% | [5] 5.15% | [6] -36.5%

N#Cc1ccc(CC(=O)O)cc1
inactive: [1] 25.2% | [2] -16.5% | [3] 6.9% | [4] 0.35% | [5] -7.95% | [6] -7.75%

CNCCCC1c2ccccc2C=Cc2ccccc21
inactive: [1] 5.5% | [2] 2.9% | [3] 12.8% | [4] -1.7% | [5] 0.15% | [6] 11.8%

C=CC1C(OC2OC(CO)C(O)C(O)C2O)OC=C(C(=O)OC)C1CC1CC(=O)CC(CCc2ccc(O)cc2)O1 (centres undefined)
inactive: [1] 1.8% | [2] -10.1% | [3] -4.9% | [4] 1.45% | [5] -13.9% | [6] -76.2%

CCCCC(CC)(CO)CO
inactive: [1] 11.2% | [2] 3.95% | [3] 5.35% | [4] 1.05% | [5] -4.55% | [6] 16.6%

CC(=O)C(C(=O)NCc1ccccc1)C(c1ccc2c(c1)OCO2)C(C(C)=O)C(=O)NCc1ccccc1 (centres undefined)
inactive: [1] -5.7% | [2] 1.25% | [3] -23.6% | [4] -17.3% | [5] -0.65% | [6] 0.45%

Cn1c(=O)n(CCn2c(=O)n(C)c3ccccc32)c2ccccc21
inactive: [1] -1.6% | [2] 14% | [3] -3.15% | [4] 3.55% | [5] 4.5% | [6] -3.8%

N#CC(C#N)=C(O)/C(=C/c1ccc(Cl)cc1Cl)NC(=O)c1ccccc1
inactive: [1] 9.4% | [2] 1.15% | [3] -7.9% | [4] 7.9% | [5] -13.3% | [6] 14.3%

CC(=O)OC1C(C(O)CO)OC2OC(C)(C)OC21 (centres undefined)
inactive: [1] -10.9% | [2] -14.1% | [3] -14% | [4] -58.8% | [5] -59.5% | [6] -6.25%

COc1ccc(NC(=O)NNS(=O)(=O)c2ccc(C)cc2)cc1
inactive: [1] 10.1% | [2] 6.15% | [3] 6.6% | [4] 4.9% | [5] 13.9% | [6] -36.9%

CC(O)C12OC1CC1C3CC4OC45CC(O)CCC5(C)C3CCC12C (centres undefined)
inactive: [1] 36.5% | [2] 20.6% | [3] 38.7% | [4] 31.1% | [5] 36.9% | [6] 9.1%

CCOC(=O)/C(Cc1ccccc1[N+](=O)[O-])=N/O
inactive: [1] 6.7% | [2] 2.85% | [3] 8.65% | [4] -13.4% | [5] 12.3% | [6] 26.6%

COC(=O)c1ccc(-n2c(C)nc(=O)c(-c3ccccc3)c2C)cc1
inactive: [1] -6.85% | [2] -33.4% | [3] 12.4% | [4] 11.9% | [5] 0.95% | [6] 7.65%

Cc1ccc(NC(=O)c2cc(S(=O)(=O)n3cc[nH]c3=O)c(S)cc2Cl)cc1
inactive: [1] 14.5% | [2] -5.85% | [3] 23.9% | [4] 8.65% | [5] -4.75% | [6] 34%

O=[N+]([O-])c1ccccc1N/N=C/c1ccccc1
inactive: [1] -10.2% | [2] 7.1% | [3] 2.6% | [4] -65.9% | [5] 8.35% | [6] 10.8%

CCOC(=O)c1ccc(N2C(C#N)c3ccccc3OC2c2ccccc2O)cc1 (centres undefined)
inactive: [1] 5.5% | [2] 2.25% | [3] 15.6% | [4] -19.5% | [5] 1.3% | [6] 21.4%

CCCCCCCCCC/C=C/C=O
inactive: [1] 57.6% | [2] 43.5% | [3] 53.8% | [4] 18.7% | [5] 43.6% | [6] 8.9%

Cc1cccc(N=NC2Sc3nc4ccccc4n3C2=O)c1 (centres undefined)
inactive: [1] -16.9% | [2] -19.4% | [3] -20.1% | [4] -9.25% | [5] 2.25% | [6] 2.9%

Cc1ccc(S(=O)(=O)OCC2COC(C(C)C)OC2)cc1 (centres undefined)
inactive: [1] 5.45% | [2] -2.95% | [3] 9.3% | [4] 2.15% | [5] 48% | [6] -1.25%

N.N.N.N.N.O=S(=O)([O-])S(=O)(=O)[O-].[Co+3]
inactive: [1] 9.15% | [2] 16.4% | [3] 13% | [4] 23.2% | [5] -2.05% | [6] -9%

O=C(Nc1ccc(F)cc1)c1cc2c(cc1Cl)Sc1nccn1S2(=O)=O
inactive: [1] -7% | [2] -4% | [3] -8.8% | [4] 16.9% | [5] 3.55% | [6] 2.7%

CC(CO)CCNc1ncnc2c1ncn2CCC#N (centres undefined)
inactive: [1] -9.3% | [2] 10.1% | [3] -46.5% | [4] -19.9% | [5] 6.95% | [6] -13.4%

N#CC1C(C#N)C2CCC1C1N=NN(c3ccccc3)C21 (centres undefined)
inactive: [1] -16.4% | [2] -12.1% | [3] -10.8% | [4] -19.1% | [5] 17.9% | [6] -28.6%

N#C/C(C(=O)NCc1ccccc1)=C(/N)N1CCCC1
inactive: [1] -4.95% | [2] -16.2% | [3] 0.25% | [4] -16.6% | [5] -5.3% | [6] -0.15%

COc1cc(C(=O)O)cc(O)c1OC
inactive: [1] 4.95% | [2] -4.5% | [3] -2.85% | [4] -6.25% | [5] 2.4% | [6] 8.45%

N#C/C(=C\n1c(=S)[nH]c2ccccc21)c1nc2ccccc2s1
inactive: [1] -2.85% | [2] -4.45% | [3] -9.15% | [4] -4.15% | [5] 4.25% | [6] 36.8%

COC(=O)C[C@@]1(C(=O)OC)[C@@H](C(=O)OC)C(C(=O)OC)=NN1C
inactive: [1] -5.35% | [2] -18.4% | [3] 0.85% | [4] -49% | [5] 18.1% | [6] -4.45%

CC(=O)N=C1N(/C=C2\C(=O)Oc3ccccc3C2=O)C(=O)/C(=C/c2ccc3c(c2)OCO3)N1C
inactive: [1] 21.6% | [2] -5.55% | [3] 5.25% | [4] 9.4% | [5] -6.35% | [6] 10.5%

CSC(=NNC(N)=O)SC
inactive: [1] 4.4% | [2] -2.8% | [3] 1.2% | [4] -14.2% | [5] -9.7% | [6] 5.4%

Cc1c2oc3c(C)ccc(C(=O)NC4C(=O)NC(C(C)C)C(=O)N5CCCC5C(=O)N(C)CC(=O)N(C)C(C(C)O)C(=O)OC4C)c3nc-2c(C(=O)NC2C(=O)NC(C(C)C)C(=O)N3CCCC3C(=O)N(C)CC(=O)N(C)C(C(C)O)C(=O)OC2C)c(N)c1=O (centres undefined) (I: TVP[Sar][NMeT] / II: TVP[Sar][NMeT]; ester I:1-I:C, II:1-II:C; linker I:N-II:N via Actinocin(9to1); configuration not given here)
inactive: [1] 19.4% | [2] -21% | [3] -3.3% | [4] 31.3% | [5] -5.3% | [6] -52.5%

N[C@@H](Cc1ccccc1)C(=O)NCCNC(=O)[C@@H](N)Cc1ccccc1
inactive: [1] -13.1% | [2] -3.25% | [3] -8.85% | [4] 17.2% | [5] -0.7% | [6] 3.45%

C=C1C(=O)O[C@H]2C[C@@H]1C(=O)C/C(C)=C/CC/C(C)=C/CC[C@@]2(C)OCSC
inactive: [1] 18.9% | [2] -5% | [3] 39% | [4] 26.9% | [5] 9.85% | [6] 13.7%

COC(=O)CC(NC(=O)OCc1ccccc1)C(=O)NC(CC(=O)OC)C(=O)NC(CC(=O)OC)C(=O)NC(CC(=O)OC)C(=O)NC(CC(=O)OC)C(=O)NC(CC(=O)OC)C(=O)NN (centres undefined) (Cbz-D(OMe)D(OMe)D(OMe)D(OMe)D(OMe)D(OMe)-NHNH2; configuration not given here)
inactive: [1] -18.6% | [2] -16.9% | [3] -24.6% | [4] 20.6% | [5] 25.7% | [6] -18.5%

CC[O-].Cc1ccc2cccc([O-])c2n1.Cc1ccc2cccc([O-])c2n1.Cc1ccc2cccc([O-])c2n1.[Ti+4]
inactive: [1] -18.1% | [2] -5.75% | [3] -1.5% | [4] 20% | [5] -1.25% | [6] 4.3%

COC(c1ccccc1)(c1ccccc1)c1cc(NS(=O)(=O)c2ccccc2)ccc1NS(=O)(=O)c1ccccc1
inactive: [1] 14.2% | [2] 3.9% | [3] 13% | [4] -17.1% | [5] -4.7% | [6] 8.05%

CC(=O)OCC1OC(n2cnc([N+](=O)[O-])c2Br)C(OC(C)=O)C1OC(C)=O (centres undefined)
inactive: [1] 15.1% | [2] 15.4% | [3] 18.8% | [4] 25.5% | [5] 6.05% | [6] 21.8%

CCSCCC(C)(N)C(=O)O (centres undefined)
inactive: [1] -7.35% | [2] -8.85% | [3] -12.3% | [4] -38.7% | [5] 2.3% | [6] -3.7%

C#CC(C)OC(=O)Nc1ccccc1 (centres undefined)
inactive: [1] 28.6% | [2] -22.2% | [3] 3.4% | [4] -3.95% | [5] -7.65% | [6] -8.3%

Cc1ccc(S(=O)(=O)OC2COC3C2OC2OC(C)(C)OC23)cc1 (centres undefined)
inactive: [1] 19.1% | [2] 11.2% | [3] 0.2% | [4] -9.1% | [5] 7.4% | [6] 0.35%
